Holding throughout (assay): NCI-60 one-dose screen, 48 h (100 = growth as untreated, 0 = no growth, -100 = all killed)
Holding throughout (settings): 10 µM unless noted

The subject of test [1] is HCT-15 colon.
The test system of test [2] is HT29 colon.
Test [3] deals with SNB-75 CNS.
The subject of test [4] is SNB-19 CNS.
Test [5] has as its system U251 CNS.
In test [6] the test system is PC-3 prostate.
Test [7] has as its system SK-MEL-5 melanoma.
For test [8], the system named is UACC-62 melanoma.
The subject of test [9] is LOX IMVI melanoma.
In test [10] the test system is SK-MEL-28 melanoma.
The test system of test [11] is SK-MEL-2 melanoma.
For test [12], the system named is EKVX NSCLC.
Test [13] concerns SN12C renal.
Test [14] concerns UO-31 renal.
Test [15] deals with TK-10 renal.
Test [16] relates to ACHN renal.
Test [17] relates to CAKI-1 renal.
For test [18], the system named is A498 renal.
Test [19] concerns CCRF-CEM leukemia.
Test [20] relates to MOLT-4 leukemia.

Each structure is given as a SMILES string. The panel holds about 83,000 compounds, 20% with a hit somewhere; the sample as a whole holds those more often.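 The endpoint reported here, percent growth, reads 100 for growth as untreated, 0 for no net growth and -100 for all cells dead.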 A number with no mark means an inactive call. Activity calls are given as the source filed them. Rule for the calls: active = growth percent below 10; inactive = the rest.

In the case of `CC1C(C)N(C(=O)CCl)c2ccccc2N1C(=O)CCl` (stereo not given), the growth in test [1] is -83.4% (active); in test [2], -73.5% (active); in test [3], -99.4% (active); in test [4] it was 8.21% (active); in test [5], -93.4% (active); in [6], -36.6% (active). The growth was -70.4% (active) in test [7]; -76.8% (active) in test [8]; -81.2% (active) in test [9]; -45.9% (active) in [10]; -40.9% (active) in [11]; -60% (active) in test [12]. Moreover, the growth in [13] was -26.6% (active); in test [14], -84.8% (active); in test [15], -87.4% (active); in test [16], -91.5% (active); in test [17], -79.7% (active); in test [18] it was -83.5% (active). For the same molecule, the results for the growth in test [19] and in [20] were -34.6% (active) and -26.5% (active), respectively.

For the molecule `O=C(C(=O)c1cc(Br)ccc1O)c1cc(Br)ccc1O`, the growth in test [1] was 54%; in test [2], 93.7%; in [3] it was 59.8%; in test [4], 37.9%; in [5], 43.6%; in test [6], 46.5%. Besides, the growth is 14.7% in [7]; 11.7% in [8]; 39.1% in test [9]; 51.1% in [10]; 28.4% in test [11]; 88.2% in test [12]. Also, the growth in test [13] was 59.4%; in [14], 24.8%; in test [15], 61.4%; in test [16], 55.8%; in [17], 50%; in test [18], 93.5%. Also, the growth is 53.2% in test [19] and 37.6% in test [20].

As to `CC(NC(=O)Oc1cccc2ccccc12)c1ccccc1` (stereo not given), the growth in [1] was 100%; in test [2], 104%; in test [3], 87.4%; in [4] it was 105%; in test [5] it was 90.7%; in test [6], 84.9%. Moreover, the growth in test [7] was 97%; in test [8] it was 89.2%; in test [9], 87.2%; in test [10] it was 110%; in test [11], 107%; in test [12], 107%. For the same molecule, the growth was 97.4% in [13]; 61.1% in test [14]; 105% in test [15]; 98.9% in test [16]; 121% in [17]; 106% in [18]. For the same molecule, the growth was 72% in test [19] and 68.9% in test [20].

On to `BrC1CC(Br)c2c1c1c(c3c2C(Br)CC3Br)C(Br)CC1Br` (stereo not given), for which the growth in test [1] is 97.6%; in test [2] it was 86.7%; in [3], 68.6%; in test [4], 98.7%; in [5] it was 88.7%; in test [6] it was 81.5%. Further, the growth in test [7] was 99.8%; in test [8], 82.4%; in [9], 73.7%; in test [10] it was 119%; in test [11], 115%; in test [12], 101%. Moreover, the growth in [13] is 109%; in test [14] it was 39.9%; in [15], 121%; in [16], 87.2%; in test [17] it was 94.5%; in test [18] it was 117%. Moreover, the growth in test [19] was 114%; in [20], 75.8%.

Consider `O=C(NN1C(=O)c2cc(C(=O)O)c(C(=O)O)cc2C1=O)c1ccncc1`, for which the growth in test [1] was 103%; in test [2] it was 108%; in test [3], 145%; in test [4], 106%; in [5], 100%; in [6], 84.6%. In addition, the growth is 106% in [7]; 92.3% in test [8]; 109% in [9]; 94.2% in test [10]; 104% in test [11]; 108% in test [12]. For the same molecule, the growth in test [13] is 93.9%; in [14] it was 112%; in test [15], 88.4%; in test [16], 102%; in test [17], 98.2%; in test [18], 112%. Further, the growth in [19] is 103%; in test [20] it was 98.6%.

In the case of `C=C(CN1CCc2c([nH]c3ccccc23)C1)c1ccc(C(=O)Nc2ccon2)cc1`, the growth is 104% in test [1]; 99.2% in test [2]; 96.6% in test [3]; 74.4% in test [4]; 92% in [5]; 73.8% in [6]. The growth was 88% in test [7]; 80% in test [8]; 83.8% in test [9]; 97.8% in test [10]; 75.8% in test [11]; 80.3% in test [12]. Moreover, the growth in test [13] is 93.8%; in test [14] it was 30.7%; in test [15] it was 131%; in test [16] it was 99%; in [17] it was 83.9%; in test [18] it was 116%. Moreover, the growth in [19] is 81.2%; in test [20] it was 77.1%.

As for `COc1cc2c(cc1OC)C(=O)/C(=C/c1cccc(OCC(=O)c3ccccc3)c1)C2`, the growth in test [1] is 83.4%; in test [2], 42.1%; in [3], 85.2%; in test [4], 93.3%; in test [5], 74.2%; in test [6], 62%. The growth in test [7] was 67.6%; in test [8], 68.1%; in test [9] it was 72.3%; in test [10], 107%; in [11], 44.1%; in test [12] it was 94.4%. Besides, the growth in test [13] was 88.8%; in test [14], -19.2% (active); in [15], 122%; in test [16] it was 96.9%; in test [17], 93.4%; in test [18] it was 103%. Further, the growth is 38% in [19] and 55.3% in test [20].

In the case of `COc1ccc(C2CC(c3ccc4c(c3)OCO4)=NN2C=O)cc1` (stereo not given), the growth in test [1] was 102%; in test [2], 98%; in test [3], 76.4%; in test [4], 93.9%; in [5], 102%; in test [6], 93.4%. In addition, the growth was 95.9% in [7]; 82.1% in [8]; 95.4% in test [9]; 107% in test [10]; 100% in test [11]; 91.7% in test [12]. The growth was 106% in test [13]; 87.4% in test [14]; 93.4% in test [15]; 103% in test [16]; 102% in [17]; 91.2% in test [18]. Further, the growth in test [19] was 93.9%; in test [20], 101%.

(Values after PubChem BioAssay (NCI).)
